{
  "source": "PubChem BioAssay (NCI)",
  "note": "The panel holds about 79,000 compounds, 15% with a hit somewhere; the sample as a whole holds those more often. Active and inactive are the calls of the source. No stated cut-off is given here; in the data, active means growth inhibition above about 70%; inactive means the rest.",
  "data": [
    {"assay": "NCI Yeast Anticancer Drug Screen. Data for the sgs1 mgt1 strain (AID 161);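 further: 0% = growth of cultures given vehicle only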", "conditions": "S. cerevisiae sgs1 mgt1 strain, at 5.0 µM (retest, dose inferred, filed as 0.5), hits give high values", "method_in_brief": "(§1)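 Read-out: growth inhibition vs vehicle controls. Cells: mutant yeast strain deficient in DNA damage repair.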", "values": [
      {"smiles": "Cc1cc(NCCCCCCCNc2cc(C)nc3cc(N)ccc23)c2ccc(N)cc2n1", "growth inhibition": "12% (inactive)"},
      {"smiles": "C[C@]12CC[C@H]3[C@@H](CCC4=CC(=O)CC[C@@]43C)[C@@H]1CC[C@@H]2C(=O)C=O", "growth inhibition": "16% (inactive)"},
      {"smiles": "COc1cc2c[n+](C)c3c4cc(OC)c(OCc5ccccc5)cc4c(OCc4ccccc4)cc3c2cc1OC", "growth inhibition": "0% (inactive)"},
      {"smiles": "Nc1ncnc2c1c(-c1ccc(Cl)cc1)cn2-c1ccccc1", "growth inhibition": "42% (inactive)"},
      {"smiles": "Cc1c[nH]c2nc(C)n(-c3ccccc3)c(=N)c12", "growth inhibition": "-3% (inactive)"},
      {"smiles": "COc1ccc(Cc2ccc3c(C)cc(Cl)nc3c2)cc1", "growth inhibition": "-5% (inactive)"},
      {"smiles": "COC(=O)c1ccc(NCc2c(O)ccc(O)c2Br)cc1Cl", "growth inhibition": "21% (inactive)"},
      {"smiles": "CC1=CC(=O)c2c(O)c3c(c(O)c2C1=O)C1C(O)C(C3=O)C23C(=O)c4c(O)c(C)cc(O)c4C(O)=C2C(=O)CC(O)C13", "note": "(stereo not drawn)", "growth inhibition": "-21% (inactive)"},
      {"smiles": "CC(C)(O)[C@H](CCO)O[Si](c1ccccc1)(c1ccccc1)C(C)(C)C", "growth inhibition": "13% (inactive)"},
      {"smiles": "COC(=O)/C(C#N)=C(/SC)N(C)C", "growth inhibition": "2% (inactive)"},
      {"smiles": "N#CC(C(=O)CCCC(=O)Nc1ccc(Cl)cc1)c1ccccc1Cl", "note": "(stereo not drawn)", "growth inhibition": "9% (inactive)"},
      {"smiles": "FC(F)(F)c1cccc(Nc2ccc3cnc4ccccc4c3c2)c1", "growth inhibition": "-1% (inactive)"},
      {"smiles": "CN1C(/C=C/c2ccc(O)c3ncccc23)CCC2CCCC(O)C21", "note": "(stereo not drawn)", "growth inhibition": "9% (inactive)"},
      {"smiles": "N#CC1(C#N)C(C#N)(C#N)C12CCCC2", "growth inhibition": "4% (inactive)"},
      {"smiles": "O=C1C(Cl)=C(Cl)C(=O)C2=C1CC(Cl)C(Cl)C2", "note": "(stereo not drawn)", "growth inhibition": "91% (active)"},
      {"smiles": "N#CC(/C=C/c1ccccc1)(NO)Nc1cccc(Cl)c1", "note": "(stereo not drawn)", "growth inhibition": "39% (inactive)"},
      {"smiles": "O=C(O)c1ccccc1C(c1ccccc1)c1ccccc1", "growth inhibition": "26% (inactive)"},
      {"smiles": "OCC1(c2ccccc2)OC1c1ccccc1", "note": "(stereo not drawn)", "growth inhibition": "-65% (inactive)"},
      {"smiles": "COc1ccc(NS(=O)(=O)c2ccc(F)cc2)cc1", "growth inhibition": "-26% (inactive)"},
      {"smiles": "CCn1c2nc(=O)n(C)c(=O)c-2[n+]([O-])c2cc(C)ccc21", "growth inhibition": "4% (inactive)"},
      {"smiles": "O=[N+]([O-])C(=C(Nc1ccccc1)Nc1ccccc1)C(Cl)=C(Cl)Cl", "growth inhibition": "92% (active)"},
      {"smiles": "CCC/C(=N\\NC(=S)N(C)C)c1ccccn1", "growth inhibition": "88% (active)"},
      {"smiles": "O=C(CSc1cc[o+]cc1)c1cccc([N+](=O)[O-])c1", "growth inhibition": "4% (inactive)"},
      {"smiles": "CC12CCC(c3sc(N)c(C#N)c31)C2(C)C", "note": "(stereo not drawn)", "growth inhibition": "-13% (inactive)"},
      {"smiles": "N#CC(C#N)=C(C1CC1)C1CC1", "growth inhibition": "-47% (inactive)"},
      {"smiles": "Cc1c(N=Nc2cccc(F)c2)c(-c2ccccc2)nn1C(N)=S", "growth inhibition": "3% (inactive)"},
      {"smiles": "CN1COc2c(Cl)cc(Cl)cc2C1", "growth inhibition": "0% (inactive)"},
      {"smiles": "O=C1CCCCO1", "growth inhibition": "0% (inactive)"},
      {"smiles": "Nc1cc2c(cc1/C=C(\\C(=O)O)c1ccccc1)OCO2", "growth inhibition": "-5% (inactive)"},
      {"smiles": "Cc1cc2c(cc1C)C(=O)OC2=O", "growth inhibition": "2% (inactive)"},
      {"smiles": "C(/Cc1ccc2c(c1)OCO2)=N\\NC1=NCCCCN1", "growth inhibition": "-2% (inactive)"},
      {"smiles": "CCCCCCCCN(CCCCCCCC)CC(O)c1cc(-c2ccc(OC)cc2)nc2cc(Cl)ccc12", "note": "(stereo not drawn)", "growth inhibition": "17% (inactive)"},
      {"smiles": "Cc1cc(C(=O)CBr)c(CN2C(=O)c3ccccc3C2=O)c(=O)n1C", "growth inhibition": "25% (inactive)"},
      {"smiles": "O=C(O)c1ccccc1-c1c2ccc(=O)c(Br)c-2oc2c(Br)c(O)ccc12", "growth inhibition": "33% (inactive)"},
      {"smiles": "O=C(Nc1cccc(NC(=O)c2cc(=O)c3ccccc3o2)n1)c1cc(=O)c2ccccc2o1", "growth inhibition": "-4% (inactive)"},
      {"smiles": "COC(=O)c1nc(=S)[nH]c(C(=O)OC)c1C(=O)c1ccc([N+](=O)[O-])cc1", "growth inhibition": "-5% (inactive)"},
      {"smiles": "COC1/C=C\\C=C(/C)C(=O)Nc2cc3nc4cc(Br)ccc4oc-3c(c2=O)CC(C)CC(OC)C(O)C(C)/C=C(\\C)C1OC(N)=O", "note": "(stereo not drawn)", "growth inhibition": "46% (inactive)"},
      {"smiles": "NC(=S)C(=S)N/C=C(/c1ccc(Cl)cc1)S(=O)(=O)Cc1ccc(Cl)cc1", "growth inhibition": "-3% (inactive)"},
      {"smiles": "O=C(Cc1ccccc1)c1ccccc1C(=O)NNc1ccccc1", "growth inhibition": "-4% (inactive)"}
    ]},
    {"assay": "NCI Yeast Anticancer Drug Screen. Data for the sgs1 mgt1 strain (AID 161);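 further: 0% = growth of cultures given vehicle only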", "conditions": "S. cerevisiae sgs1 mgt1 strain, at 50.0 µM (retest, dose inferred, filed as 5.0), hits give high values", "method_in_brief": "as §1", "values": [
      {"smiles": "Cc1cc(NCCCCCCCNc2cc(C)nc3cc(N)ccc23)c2ccc(N)cc2n1", "growth inhibition": "78% (active)"},
      {"smiles": "C[C@]12CC[C@H]3[C@@H](CCC4=CC(=O)CC[C@@]43C)[C@@H]1CC[C@@H]2C(=O)C=O", "growth inhibition": "61% (inactive)"},
      {"smiles": "COc1cc2c[n+](C)c3c4cc(OC)c(OCc5ccccc5)cc4c(OCc4ccccc4)cc3c2cc1OC", "growth inhibition": "94% (active)"},
      {"smiles": "Nc1ncnc2c1c(-c1ccc(Cl)cc1)cn2-c1ccccc1", "growth inhibition": "82% (active)"},
      {"smiles": "Cc1c[nH]c2nc(C)n(-c3ccccc3)c(=N)c12", "growth inhibition": "3% (inactive)"},
      {"smiles": "COc1ccc(Cc2ccc3c(C)cc(Cl)nc3c2)cc1", "growth inhibition": "96% (active)"},
      {"smiles": "COC(=O)c1ccc(NCc2c(O)ccc(O)c2Br)cc1Cl", "growth inhibition": "99% (active)"},
      {"smiles": "CC1=CC(=O)c2c(O)c3c(c(O)c2C1=O)C1C(O)C(C3=O)C23C(=O)c4c(O)c(C)cc(O)c4C(O)=C2C(=O)CC(O)C13", "note": "(stereo not drawn)", "growth inhibition": "96% (active)"},
      {"smiles": "CC(C)(O)[C@H](CCO)O[Si](c1ccccc1)(c1ccccc1)C(C)(C)C", "growth inhibition": "97% (active)"},
      {"smiles": "COC(=O)/C(C#N)=C(/SC)N(C)C", "growth inhibition": "10% (inactive)"},
      {"smiles": "N#CC(C(=O)CCCC(=O)Nc1ccc(Cl)cc1)c1ccccc1Cl", "note": "(stereo not drawn)", "growth inhibition": "4% (inactive)"},
      {"smiles": "FC(F)(F)c1cccc(Nc2ccc3cnc4ccccc4c3c2)c1", "growth inhibition": "97% (active)"},
      {"smiles": "CN1C(/C=C/c2ccc(O)c3ncccc23)CCC2CCCC(O)C21", "note": "(stereo not drawn)", "growth inhibition": "94% (active)"},
      {"smiles": "N#CC1(C#N)C(C#N)(C#N)C12CCCC2", "growth inhibition": "66% (inactive)"},
      {"smiles": "O=C1C(Cl)=C(Cl)C(=O)C2=C1CC(Cl)C(Cl)C2", "note": "(stereo not drawn)", "growth inhibition": "97% (active)"},
      {"smiles": "N#CC(/C=C/c1ccccc1)(NO)Nc1cccc(Cl)c1", "note": "(stereo not drawn)", "growth inhibition": "99% (active)"},
      {"smiles": "O=C(O)c1ccccc1C(c1ccccc1)c1ccccc1", "growth inhibition": "71% (active)"},
      {"smiles": "OCC1(c2ccccc2)OC1c1ccccc1", "note": "(stereo not drawn)", "growth inhibition": "16% (inactive)"},
      {"smiles": "COc1ccc(NS(=O)(=O)c2ccc(F)cc2)cc1", "growth inhibition": "-22% (inactive)"},
      {"smiles": "CCn1c2nc(=O)n(C)c(=O)c-2[n+]([O-])c2cc(C)ccc21", "growth inhibition": "27% (inactive)"},
      {"smiles": "O=[N+]([O-])C(=C(Nc1ccccc1)Nc1ccccc1)C(Cl)=C(Cl)Cl", "growth inhibition": "99% (active)"},
      {"smiles": "CCC/C(=N\\NC(=S)N(C)C)c1ccccn1", "growth inhibition": "99% (active)"},
      {"smiles": "O=C(CSc1cc[o+]cc1)c1cccc([N+](=O)[O-])c1", "growth inhibition": "86% (active)"},
      {"smiles": "CC12CCC(c3sc(N)c(C#N)c31)C2(C)C", "note": "(stereo not drawn)", "growth inhibition": "-4% (inactive)"},
      {"smiles": "N#CC(C#N)=C(C1CC1)C1CC1", "growth inhibition": "96% (active)"},
      {"smiles": "Cc1c(N=Nc2cccc(F)c2)c(-c2ccccc2)nn1C(N)=S", "growth inhibition": "99% (active)"},
      {"smiles": "CN1COc2c(Cl)cc(Cl)cc2C1", "growth inhibition": "91% (active)"},
      {"smiles": "O=C1CCCCO1", "growth inhibition": "-4% (inactive)"},
      {"smiles": "Nc1cc2c(cc1/C=C(\\C(=O)O)c1ccccc1)OCO2", "growth inhibition": "-8% (inactive)"},
      {"smiles": "Cc1cc2c(cc1C)C(=O)OC2=O", "growth inhibition": "1% (inactive)"},
      {"smiles": "C(/Cc1ccc2c(c1)OCO2)=N\\NC1=NCCCCN1", "growth inhibition": "-15% (inactive)"},
      {"smiles": "CCCCCCCCN(CCCCCCCC)CC(O)c1cc(-c2ccc(OC)cc2)nc2cc(Cl)ccc12", "note": "(stereo not drawn)", "growth inhibition": "85% (active)"},
      {"smiles": "Cc1cc(C(=O)CBr)c(CN2C(=O)c3ccccc3C2=O)c(=O)n1C", "growth inhibition": "99% (active)"},
      {"smiles": "O=C(O)c1ccccc1-c1c2ccc(=O)c(Br)c-2oc2c(Br)c(O)ccc12", "growth inhibition": "98% (active)"},
      {"smiles": "O=C(Nc1cccc(NC(=O)c2cc(=O)c3ccccc3o2)n1)c1cc(=O)c2ccccc2o1", "growth inhibition": "-4% (inactive)"},
      {"smiles": "COC(=O)c1nc(=S)[nH]c(C(=O)OC)c1C(=O)c1ccc([N+](=O)[O-])cc1", "growth inhibition": "80% (active)"},
      {"smiles": "COC1/C=C\\C=C(/C)C(=O)Nc2cc3nc4cc(Br)ccc4oc-3c(c2=O)CC(C)CC(OC)C(O)C(C)/C=C(\\C)C1OC(N)=O", "note": "(stereo not drawn)", "growth inhibition": "94% (active)"},
      {"smiles": "NC(=S)C(=S)N/C=C(/c1ccc(Cl)cc1)S(=O)(=O)Cc1ccc(Cl)cc1", "growth inhibition": "98% (active)"},
      {"smiles": "O=C(Cc1ccccc1)c1ccccc1C(=O)NNc1ccccc1", "growth inhibition": "-2% (inactive)"}
    ]}
  ]
}
